Assay outcomes (PubChem)
RGS12 GoLoco inh: blocks human Gai1 binding to RGS12 GoLoco peptide, red readout | P63096 | Gai1:RGS12 GoLoco peptide FP, rhodamine, 10 min | Potency, µM (highest dose often 61.6 µM), inactives show top-dose activity, negative = inhibition, most hits filed as inhibitors | 230,000 tested, 0.44% active | AID 880; active = well fitted inhibition curve with a large enough effect, not every such curve was filed as active; inactive = no such curve, though single readings can be large or run the other way; note: potency is the fitted concentration of half-maximal effect; % is set by controls: 0 for no effect and ±100 for the full control effect; nearly all actives have a fitted effect of over 30% in size
Target sequence (P63096 whole entry, looked up): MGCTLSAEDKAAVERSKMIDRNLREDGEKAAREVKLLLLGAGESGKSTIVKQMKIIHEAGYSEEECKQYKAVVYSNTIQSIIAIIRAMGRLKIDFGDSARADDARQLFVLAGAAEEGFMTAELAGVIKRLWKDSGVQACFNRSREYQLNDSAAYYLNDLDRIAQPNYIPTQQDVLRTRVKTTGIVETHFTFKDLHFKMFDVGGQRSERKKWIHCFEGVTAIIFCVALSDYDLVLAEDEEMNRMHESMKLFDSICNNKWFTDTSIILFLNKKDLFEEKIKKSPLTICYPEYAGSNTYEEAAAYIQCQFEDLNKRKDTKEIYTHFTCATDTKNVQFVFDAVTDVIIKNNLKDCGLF
Menin-MLL FL inh: displaces fluorescein MLL peptide from human menin; FP activity change, % at 61.4 µM; AID 1766; Fluorescence polarization, fluorescein-MLL peptide displacement from menin; 290,000 tested, under 10 active; active = well fitted curve in the direction sought with a large enough effect in the polarisation, not every such curve was filed as active; inconclusive = small, poorly fitted or top-dose-only effect, or effect the other way, or a change in a side signal; inactive = no such curve, though single readings can be large or run the other way; the % refers to the polarisation; note: % of control where 0% means no effect
Tb PFK inh: inhibitors of T. brucei phosphofructokinase; O15648; T. brucei PFK, ADP-Glo luminescence; Potency, µM (top dose mostly 57.5 µM), for the others: at the highest dose activity, negative = inhibition, most hits filed as inhibitors; 330,000 tested, 0.17% active; active = well fitted inhibition curve with a large enough effect; inconclusive = small, poorly fitted or top-dose-only effect, or effect the other way;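 note: potency is the fitted concentration of half-maximal effect; 0% = uninhibited 1x PFK enzyme wells and -100% = no-enzyme wells; nearly all actives have a fitted effect of over 60% in size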
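In TEA buffer at pH 8.0 with 5 mM MgCl2, enzyme (1.25 nM) converted F6P (0.5 mM) and ATP (0.1 mM) for 45 min at room temperature. ADP product was read by luciferase luminescence.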
CXXC DNA block: MLL CXXC-DNA interaction inhibition; Q03164; MLL-CXXC / FITC-HOXA9 DNA fluorescence polarization; Potency, µM (doses to about 115 µM), for inactives: at the top dose activity change, negative = inhibition, hits mostly inhibitors; 290,000 tested, 0.037% active; AID 2662; active = well fitted inhibition curve with a large enough effect in the polarisation, with a control signal flat, not every such curve was filed as active; inconclusive = small, poorly fitted or top-dose-only effect, or effect the other way, or a change in a side signal; inactive = no such curve, though single readings can be large or run the other way; the % refers to the polarisation; note: potency is the fitted concentration of half-maximal effect
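Steps: dispense CXXC domain solution (7 uM) → pin compounds or unlabeled HOX-A9 DNA control → 5 min ambient → add FLSN-HOX-A9 solution (50 nM) → spin → 30 min ambient → fluorescence polarization. Tris pH 7.5/NaCl/DTT/BSA buffer.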
Menin-MLL TR inh: menin-MLL binding inhibition, Texas Red mutant peptide; O00255; Menin + Texas Red MLL mutant peptide, fluorescence polarization; Potency, µM (top dose mostly 61.6 µM), inactives show top-dose FP activity change, negative = inhibition, most hits filed as inhibitors; 270,000 tested, 0.23% active; AID 1768; active = well fitted inhibition curve with a large enough effect in the polarisation, with a control signal flat, not every such curve was filed as active; inconclusive = small, poorly fitted or top-dose-only effect, or effect the other way, or a change in a side signal; inactive = no such curve, though single readings can be large or run the other way; the % refers to the polarisation; note: potency is the fitted concentration of half-maximal effect; % of control where 0% means no effect
An asterisk follows results filed as active; ! = repeats disagree; [ ] = dose if it differs, or a comment. Rows were chosen to be rich in hits. Some 0.43% of all compounds tested hit in one or more screens of this group.

How did O=C(NCCNc1ccc([N+](=O)[O-])cc1)c1ccccc1F do in these assays?
Menin-MLL FL inh: 1.9; Tb PFK inh: -7.4%; CXXC DNA block: -7.7%; Menin-MLL TR inh: 15.2%

How did O=C(O)c1ccc(Cl)c(N2C(=O)Nc3ccccc3N2O)c1 do in these assays?
RGS12 GoLoco inh: -4.7%; Menin-MLL FL inh: 2.0; Tb PFK inh: -4.7%; CXXC DNA block: 7.3%; Menin-MLL TR inh: -1.9%

How did Nc1nc(SCC(=O)c2ccc(F)cc2)n[nH]1 do in these assays?
RGS12 GoLoco inh: 6.7%; Menin-MLL FL inh: 1.5; Tb PFK inh: -8.9%; CXXC DNA block: 12.6%; Menin-MLL TR inh: -9.8%

How did CC[N+](CC)(CC)CCOc1ccc(/C=C\c2ccccc2)cc1 do in these assays?
RGS12 GoLoco inh: -6.0%; Menin-MLL FL inh: inconclusive; Menin-MLL TR inh: -8.0%[24.8 µM]

What do the screens show for `O=C(N[C@@H]1c2ccccc2CC[C@@H]1OCc1ccccc1)c1ccc(-c2ccccc2)cc1`?
Tb PFK inh: 0.1%

How did CCCCC/C=C\C\C=C/C=C/C=C/[C@@H](SCC(N)C(=O)NCC(=O)O)[C@@H](O)CCCC(=O)O (some centres not stated) do in these assays?
RGS12 GoLoco inh: 3.4%; Menin-MLL FL inh: 0.7; Menin-MLL TR inh: -2.6%

Results for COc1cc(N=c2ssnc2Cl)cc(OC)c1 ?
RGS12 GoLoco inh: 15.8µM*; Menin-MLL FL inh: 9.8; Tb PFK inh: inconclusive; CXXC DNA block: 10.4%; Menin-MLL TR inh: inconclusive

Results for COc1ccc(N=C2S/C(=C\c3ccc(N4CCOCC4)o3)C(=O)N2CCc2c[nH]c3ccccc23)cc1 ?
RGS12 GoLoco inh: 218.9%; Menin-MLL FL inh: inconclusive; Tb PFK inh: inconclusive; CXXC DNA block: -7.9%; Menin-MLL TR inh: inconclusive

How did CCCC1=[N+](CC)CCn2c(C)ccc21 do in these assays?
RGS12 GoLoco inh: 12.6µM*; Menin-MLL FL inh: 1.6; Tb PFK inh: -4.3%; CXXC DNA block: -5.5%; Menin-MLL TR inh: 5.5%

How did COc1ccc(OC)c(-c2csc(NC(=O)C3c4ccccc4Oc4ccccc43)n2)c1 do in these assays?
RGS12 GoLoco inh: -9.7%; Menin-MLL FL inh: 6.9; Tb PFK inh: -8.4%; CXXC DNA block: 10.9%; Menin-MLL TR inh: 14.1µM*

Results for COc1ccc(-c2cc(=O)c3c(O)cc(O[C@H]4OC(COC5OC(C)C(O)C(O)[C@H]5O)C(O)C(O)C4O)cc3o2)cc1O (some centres not stated) ?
RGS12 GoLoco inh: 18.1%; Menin-MLL FL inh: 1.4; CXXC DNA block: 11.8%; Menin-MLL TR inh: 25.1µM*

Results for CCc1ccc([C@@H]2CC=C(C(=O)O)[C@H](c3ccc(C(C)(C)C)cc3)N2S(=O)(=O)c2ccc(C)cc2)cc1 ?
Tb PFK inh: 0.0%

How did Cc1c(N=NC2=C(O)CCCC2=O)c(=O)n(-c2ccccc2)n1C do in these assays?
RGS12 GoLoco inh: 17.8µM*; Menin-MLL FL inh: -0.9; Tb PFK inh: -6.1%; CXXC DNA block: -6.4%; Menin-MLL TR inh: 0.2%

Results for O=C(Nc1nc(-c2ccccc2)cs1)C1c2ccccc2Oc2ccccc21 ?
RGS12 GoLoco inh: 81.8%; Menin-MLL FL inh: 3.4; Tb PFK inh: -1.3%; CXXC DNA block: 10.5%; Menin-MLL TR inh: 17.8µM*

Results for CN(C)C(=S)SSC(=S)N(C)C ?
RGS12 GoLoco inh: 3.16µM*!; Menin-MLL FL inh: 5.4; Tb PFK inh: inconclusive; CXXC DNA block: -17.7%; Menin-MLL TR inh: inconclusive

What do the screens show for `Nc1ccccc1S(=O)(=O)Nc1cccc2cccnc12`?
Menin-MLL FL inh: -3.2; Menin-MLL TR inh: inconclusive

How did N=c1n(CCCOc2ccc(F)cc2)c2ccccc2n1CC(N)=O do in these assays?
RGS12 GoLoco inh: 7.6%; Menin-MLL FL inh: 4.9; Tb PFK inh: 0.1%; CXXC DNA block: -2.1%

How did CC(O)/C=C/c1cccc[n+]1C (configuration not stated) do in these assays?
RGS12 GoLoco inh: 7.94µM*; Menin-MLL FL inh: 4.6; Tb PFK inh: 11.9%; CXXC DNA block: 10.9%; Menin-MLL TR inh: 0.6%

How did CC(=O)Nc1cc(NC(=O)C2C3C=CC(C3)C2C(=O)O)ccc1Cl (configuration not stated) do in these assays?
RGS12 GoLoco inh: 2.9%; Menin-MLL FL inh: -3.8; Tb PFK inh: 1.5%; CXXC DNA block: 4.2%; Menin-MLL TR inh: -1.2%

How did COc1ccc(C2=Nn3c(nnc3-c3ccccc3OC)SC2)cc1OC do in these assays?
RGS12 GoLoco inh: -5.2%; Menin-MLL FL inh: 5.3; Tb PFK inh: 0.8%; CXXC DNA block: -5.6%; Menin-MLL TR inh: 11.2µM*

Results for Cc1ccc(-c2nc(N)s[n+]2-c2ccccc2)cc1 ?
RGS12 GoLoco inh: 3.55µM*; Menin-MLL FL inh: 3.0; Tb PFK inh: inconclusive; CXXC DNA block: inconclusive; Menin-MLL TR inh: -0.3%

What do the screens show for `CN(C)S(=O)(=O)c1cccc(-n2sc3ccccc3c2=O)c1`?
RGS12 GoLoco inh: 14.1µM*; Menin-MLL FL inh: 1.4; Tb PFK inh: 13.5µM*; CXXC DNA block: -22.9%; Menin-MLL TR inh: 6.5%

How did O=C(NC1=NCCS1)c1cc(-c2ccc(-c3ccccc3)cc2)nc2ccccc12 do in these assays?
RGS12 GoLoco inh: 5.6%; Menin-MLL FL inh: 1.7; Tb PFK inh: -0.1%; Menin-MLL TR inh: 11.2µM*

Results for Cc1cccc(OCC(=O)N(C)CC(=O)Nc2cccc(F)c2)c1C ?
Tb PFK inh: 2.6%

How did COc1ccc(C2=CC(=O)C=CC2=O)cc1 do in these assays?
RGS12 GoLoco inh: 3.55µM*; Menin-MLL FL inh: 2.0; Tb PFK inh: 6.75µM*; CXXC DNA block: 26.0%; Menin-MLL TR inh: inconclusive

What do the screens show for `O=C(CSc1nnc2c3ccccc3c3ccccc3c2n1)Nc1ccccc1`?
RGS12 GoLoco inh: 124.1%; Menin-MLL FL inh: 1.7; Tb PFK inh: -3.7%; CXXC DNA block: 4.9%; Menin-MLL TR inh: 12.6µM*

How did O=c1c2ccccc2sn1-c1ccc(S(=O)(=O)N2CCCC2)cc1 do in these assays?
RGS12 GoLoco inh: 0.159µM*; Menin-MLL FL inh: 4.5; Tb PFK inh: inconclusive; CXXC DNA block: -11.6%; Menin-MLL TR inh: inconclusive

What do the screens show for `Cc1cc(Cl)ccc1OCCCC(=O)NO`?
RGS12 GoLoco inh: 4.2%; Menin-MLL FL inh: 0.7; Tb PFK inh: 13.5µM*; CXXC DNA block: -1.8%; Menin-MLL TR inh: -5.6%

Results for O=C(COc1ccccc1[N+](=O)[O-])N/N=C/c1ccccn1 ?
RGS12 GoLoco inh: 2.5%; Menin-MLL FL inh: 1.5; Tb PFK inh: -0.2%; CXXC DNA block: 5.1%; Menin-MLL TR inh: -3.8%

What do the screens show for `Nc1nc(Sc2ccc([N+](=O)[O-])c3nonc23)c2[nH]cnc2n1`?
RGS12 GoLoco inh: 1.58µM*

What do the screens show for `Cc1ccc(S(=O)(=O)Nc2c(Cl)c(Cl)c(O)c3ccccc23)cc1`?
Menin-MLL FL inh: 6.0; Tb PFK inh: 15.1µM*; CXXC DNA block: inconclusive; Menin-MLL TR inh: inconclusive

How did CO[C@H]1COC(=O)[C@@H](Cc2ccccc2)NC(=O)[C@@H](C)COC(=O)C/C=C\[C@@H]1C do in these assays?
Menin-MLL FL inh: 1.1[11.7 µM]; Menin-MLL TR inh: 24.0%[11.7 µM]

What do the screens show for `O=C(NCC1COCCO1)c1ccc2nc(Cc3cccc(Cl)c3)oc2c1` (configuration not stated)?
Tb PFK inh: 15.1µM*; CXXC DNA block: -2.0%
